HIV Env fusion: inhibitors of HIV-1 Env-driven cell-cell fusion, primary screen, HeLa-JRFL effector, CEM21 target cells, luciferase; inhibition, % at 12.3 µM; actives 1.1% (n = 360,000);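 active = mean replicate inhibition score of at least 50 and every replicate individually at or above 50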
CFTR F508del cor: F508del CFTR correction, initial screen, CFBE line, single point; CFBE cells, YFP halide quenching; stimulated with forskolin plus potentiator P3; % fluorescence drop versus neutral controls; activity (quench increase), % at 7.58 µM; actives 0.36% (n = 350,000);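 active = mean added fluorescence quench of at least 8% versus neutral control, with both replicates also reaching 8%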;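 note: cells transiently co-express mutant CFTR-F508del with the halide-sensitive YFP; corrector assay measuring rescue of mutant channel to the surface after 24 h compound exposure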
EWS-Fli block: EWS/Fli-driven NR0B1 reporter inhibitors, primary screen, A673 cells, NR0B1 luciferase, luminescence, MLPCN library; actives 0.67% (n = 350,000); AID 651661, 2012; inhibition, % at 12.6 µM; viability-normalised;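 active = mean inhibition of at least 50% after viability correction, with every replicate also passing that limit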;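 note: firefly luciferase signal divided by Alamar Blue viability fluorescence both relative to DMSO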
PGC1a acetyl inh: inhibitors of PGC1a acetylation signal, primary screen, cell-based, U2OS, AlphaScreen, inhibitor mode. AlphaScreen anti-acetyl-lysine; with virally co-expressed GCN5 acetyltransferase. inhibition, % at 15.6 µM. actives 0.17% (n = 350,000). AID 651687, 2012;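 active = every replicate shows inhibition of at least 40%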
GSIS activator: GLuc luminescence reporter in INS-1E cells, primary screen for activators of glucose-dependent secretion of insulin; INS-1E GLuc reporter insulin secretion, 2-3 h; activation, % at 16.6 µM; actives 0.61% (n = 370,000);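 active = lowest replicate activation of at least 40%, so every replicate reaches that level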
PAX8 reporter: inhibitors of PAX8-driven TPO luciferase reporter, primary screen, RMG-I cells, single concentration; SteadyGlo, 24 h; inhibition, % at 12.6 µM; actives 1.2% (n = 360,000); AID 652154, 2013;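 active = mean replicate inhibition at least 60% with every replicate also reaching 60%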;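 note: luciferase light reporting Pax8 driven TPO promoter activity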
Of the large screens only hits and unclear results are named; the others gave an inactive call; ! = a repeat was not active; [ ] = dose if it differs, or a comment. Most compounds without a hit are left out; they make up all but 2.7% or so of the library.

CCOC(=O)Cc1cc(=O)n2[nH]c(-c3ccc(C)cc3)cc2n1	GSIS activator 65 (no result: CFTR F508del cor, EWS-Fli block, PAX8 reporter)
CCCCCc1c(-c2ccccc2OC)ncn1CCc1ccccc1OC	HIV Env fusion 69.4, PAX8 reporter 99.4 (no result: PGC1a acetyl inh)
O=C(CSc1cccc[n+]1[O-])Nc1cc(S(=O)(=O)N2CCOCC2)ccc1Cl	none (no result: HIV Env fusion, CFTR F508del cor, EWS-Fli block, PGC1a acetyl inh, PAX8 reporter)
O=S(=O)(NCC1CCCO1)c1cnc(Cl)c(Br)c1 (stereo unspecified)	PAX8 reporter 109.7 (no result: HIV Env fusion)
CC(C)(C)C(=O)/C(C#N)=C/c1cccs1	none
CCC1CCCCN1C(=O)CCCOc1ccccc1 (stereo unspecified)	none (no result: HIV Env fusion, CFTR F508del cor, EWS-Fli block, GSIS activator, PAX8 reporter)
Cc1ccc(S(=O)(=O)N(C)C[C@@H]2Oc3ccc(NC(=O)Nc4ccc(C(F)(F)F)cc4)cc3CC(=O)N([C@H](C)CO)C[C@@H]2C)cc1	HIV Env fusion 76[16.7 µM], EWS-Fli block inconclusive, PAX8 reporter 97
CC(C)c1ccccc1NC(=O)Cn1c(-c2ccccc2Cl)nc2ccccc21	PGC1a acetyl inh 43 (no result: CFTR F508del cor, EWS-Fli block)
O=C(CSc1cccc[n+]1[O-])Nc1cc(S(=O)(=O)N2CCOCC2)ccc1N1CCOCC1	PAX8 reporter 87 (no result: HIV Env fusion, PGC1a acetyl inh)
CC(=O)N1C(c2ccccc2O)C[C@]2(C)CC(=O)NC12 (stereo partly specified)	none
CN(C[C@@H]1N[C@@H](CO)[C@@H]1c1ccc(-c2cccc(F)c2)cc1)S(C)(=O)=O	none (no result: HIV Env fusion)
CC(C)(C)OC(=O)[C@H](Cc1ccccc1)NC(=O)c1nc[nH]c1C(=O)NCc1ccccc1	none (no result: HIV Env fusion, PGC1a acetyl inh, GSIS activator)
C[C@H](CO)N1C[C@H](C)[C@H](CN(C)C)Oc2c(NC(=O)c3ccncc3)cccc2C1=O	none (no result: HIV Env fusion)
CC(=O)N[C@@H]1CC[C@H](CCNC(=O)C2CC2)O[C@H]1CO	none
O=C(CCCN1C(=O)/C(=C\c2cccc(Br)c2)SC1=S)Nc1cccnc1	PAX8 reporter 106 (no result: PGC1a acetyl inh)
COC(=O)C1C(OC)=CC(=O)C2CCCCC21 (stereo unspecified)	HIV Env fusion 57 (no result: PGC1a acetyl inh)
N#Cc1c(N)[nH]c(=S)c(C#N)c1-c1ccccc1	none (no result: CFTR F508del cor, EWS-Fli block, GSIS activator, PAX8 reporter)
C[C@H](CO)N1C[C@H](C)[C@H](CN(C)C(=O)NC2CCCCC2)Oc2cc(C#Cc3cccc(F)c3)ccc2S1(=O)=O	CFTR F508del cor 8.4, PGC1a acetyl inh inconclusive, PAX8 reporter 84
COC(=O)c1sc(NC(=O)c2cccc([N+](=O)[O-])c2)c(C(N)=O)c1C	GSIS activator 78 (no result: CFTR F508del cor, EWS-Fli block)
Cc1ccc(S(=O)(=O)N(C)C[C@@H]2OCCCC[C@H](C)Oc3ccc(NS(=O)(=O)c4ccc(Cl)cc4)cc3C(=O)N([C@H](C)CO)C[C@H]2C)cc1	PAX8 reporter 81.4
CCCc1cc(=O)oc2cc(C)cc(OCC(=O)Nc3ccc(S(N)(=O)=O)cc3)c12	GSIS activator 139
N#Cc1ccsc1NC(=O)CCS(=O)(=O)c1ccccc1	PAX8 reporter 64 (no result: HIV Env fusion, PGC1a acetyl inh)
CCOC(=O)CSc1nc2ccsc2c(=O)n1C1CCN(C(=O)OCC)CC1	none (no result: HIV Env fusion, PAX8 reporter)
CN(C)c1ccc(-c2ccnc3c2CC(C)(C(=O)NCc2ccccc2)O3)cc1 (stereo unspecified)	EWS-Fli block 61 (no result: PGC1a acetyl inh)
Cc1ccnc(NC(=O)c2ccc(OCC3CCCO3)cc2)c1 (stereo unspecified)	EWS-Fli block 70 (no result: PGC1a acetyl inh)
O=C(Nc1ccc2oc(-c3ccccc3)nc2c1)c1cc(-n2cnnc2)ccc1Cl	none
N#Cc1c(Cl)nsc1NC(=O)c1ccccc1	HIV Env fusion 60 (no result: PGC1a acetyl inh)
CCC(=O)Nc1ccc(NC(=S)NC(=O)c2oc3ccccc3c2C)cc1	GSIS activator 60 (no result: HIV Env fusion, CFTR F508del cor, EWS-Fli block)
COc1ccc(OC)c(C(=O)/C=C/c2cccnc2)c1	PAX8 reporter 72 (no result: PGC1a acetyl inh)
CCCCN1C(=O)C(O)(c2ccccc2)c2cc(Br)ccc21 (stereo unspecified)	HIV Env fusion 85
CNC[C@@H]1OCCCC[C@H](C)Oc2ccc(NS(C)(=O)=O)cc2C(=O)N([C@H](C)CO)C[C@@H]1C	none
C[C@@H]1CN([C@H](C)CO)C(=O)c2cc(-c3cccc(C#N)c3)cnc2O[C@@H]1CN(C)C(=O)c1ccccn1	none (no result: PAX8 reporter)
O=S(=O)(NCC[C@@H]1CC[C@@H](NS(=O)(=O)c2ccccc2Cl)[C@H](CO)O1)c1ccc(Cl)cc1	HIV Env fusion 57[16.7 µM]
CC1(C)Cc2c(cnn2-c2ccccc2)C(NC(=O)CCCN2CCCCC2=O)C1 (stereo unspecified)	none
CN1C(=O)c2cc(NC(=O)c3cccc(Cl)c3)ccc2OC[C@@H]2O[C@H](CC(=O)NC3CCCCC3)CC[C@@H]21	HIV Env fusion 57[16.7 µM], PAX8 reporter 76
O=C(CCCN1C(=O)/C(=C/c2ccccc2OC(F)F)SC1=S)Nc1cccnc1	PAX8 reporter 98
O=C(N/N=C(\c1ccccc1)c1cccnc1)c1cccc(F)c1	PAX8 reporter 73 (no result: EWS-Fli block, PGC1a acetyl inh)
COc1cc(C2c3cc4c(cc3C3OC(=O)C2C3CO)OCO4)cc(OC)c1OC (stereo unspecified)	PAX8 reporter 75.7 (no result: GSIS activator)
Cc1cccc(NC(=O)c2cc3n(n2)C(C(F)(F)F)CC(c2ccc4c(c2)OCO4)N3)c1 (stereo unspecified)	HIV Env fusion 106 (no result: CFTR F508del cor, EWS-Fli block, PGC1a acetyl inh, PAX8 reporter)
C[C@H](CO)N1C[C@H](C)[C@H](CN(C)Cc2ccc(-c3ccccc3)cc2)Oc2ncc(C#C[C@@H](C)O)cc2C1=O	none
Nc1nc(Cl)nc2c1ncn2C1CC(O)C(CO)O1 (stereo unspecified)	CFTR F508del cor 14 (no result: GSIS activator)
CCOC(=O)C1=C(CSc2nc3ccccc3s2)NC(=O)NC1c1ccc(OC)cc1 (stereo unspecified)	HIV Env fusion 73 (no result: CFTR F508del cor, EWS-Fli block, GSIS activator, PAX8 reporter)
Cc1cccc(N(C)c2cc(-c3ccc(F)cc3)nc3ccnn23)c1	HIV Env fusion 63 (no result: GSIS activator)
O=C(C[C@H]1C[C@@H]2c3cc(NC(=O)c4cccnc4)ccc3O[C@@H]2[C@@H](CO)O1)NC1CCCCC1	none
O=C(O)C[C@H]1C[C@H]2c3cc(NC(=O)CC4CC4)ccc3O[C@H]2[C@@H](CO)O1	none
CCCC#Cc1ccc2c(c1)O[C@@H](CN(C)C(=O)CC1CC1)[C@H](C)CN([C@@H](C)CO)S2(=O)=O	none (no result: PAX8 reporter)
O=C(C[C@@H]1C[C@@H]2c3cc(NC(=O)Nc4ccccc4F)ccc3O[C@@H]2[C@H](CO)O1)NCc1ccc(Oc2ccccc2)cc1	PGC1a acetyl inh inconclusive, PAX8 reporter 82
CC(C)N(Cc1nc(-c2ccccc2)no1)C(=O)CN(C)S(=O)(=O)c1ccc(Br)cc1	HIV Env fusion 70 (no result: CFTR F508del cor, EWS-Fli block, GSIS activator, PAX8 reporter)
CC1(C(=O)NCCc2ccccc2)Cc2c(-c3ccc4c(c3)OCO4)ccnc2O1 (stereo unspecified)	EWS-Fli block 58
CC(C)Oc1ccc(C(=O)Nc2nnc(SCC(=O)N3CCOCC3)s2)cc1	EWS-Fli block 60, PAX8 reporter 70 (no result: CFTR F508del cor)
Cc1cc(C(=O)Nc2ccc(Cl)cc2)c(C)n1-c1ccccc1	EWS-Fli block 58
CCC(C)c1ccccc1OCCCN(C)Cc1ccccc1 (stereo unspecified)	GSIS activator 192
